Results: the OligoGym collection

Each sequence was assayed against ANG (assay: pooled miR-30 sensor sort-seq; sequence = guide strand). Settings: shRNA.
Further: reference of the scale not given here.

Sequence | sensor-assay potency score (higher = more potent)
TTCACAGTATCTGTCATCCCGG | -0.736
TTGTTTTCACAGATGGCCTTGA | 0.228
TTAGGTTTTCTCTGTGAGGGTT | 0.674
TTTGGCATCATAGTGCTGGGTC | 0.651
TAGCTTGCAAGTGGTGACCTGG | -0.539
TTCTTAGGTTTTCTCTGTGAGG | -0.88
TTTCACAGTATCTGTCATCCCG | 0.634
TTATCCTGAGCCAGGGTCGGTG | -1.46
TTGTTGCCATGAATAAATGTGT | -0.656
TTGATGTCTTTGCAGGGTGAGG | -1.52
TCACAGATGGCCTTGATGCTGC | -0.333

The sequences below were run against ANK1 in the same assay as above. Settings: shRNA.

Sequence | sensor-assay potency score (higher = more potent)
TCGGTGACCGCGTCGATCGAGG | -1.26
TCACTGACTAACACGAAACTGG | -0.214
TCGTATTGCAACAGGAGCCGGA | -0.769
TTCATCTTCCGAGACATCCAGG | -0.548
TGCACCTGTCGCGTCATCCTGC | -1.06
TTCTAGAATGATTTCTTTGTGC | 0.132
TAGAATGATTTCTTTGTGCAGA | -0.0456
TTGATGTTTCCATAGTGACTGG | -0.739
TGGACAAGTCTATCTGTCGAAC | -1.67
TCATCTGTCATGCAGTAGCAGC | -1.12
TTGCGAATGATCTTCTTGGTGA | 0.462
TCTATCTGTCGAACCACCTTGC | 0.271
TTGTGCAGCATCTTGCAGGTAT | 0.193
TTGGTGACGGCATTCTCCGGGA | -0.46
TTGCAGGTATGAGACAATCGAG | -1
TAGCTTCGGCACAAAATCCAGC | -0.878
TTGACTTTGGCTTTGTTCTGGA | 0.642
TTCTCTTCATCAACATCCCTGG | -0.331
TTGGTCTTGGTTTCTATCTGGG | -0.274
TATTCTGAAACTCATTCCCCTG | -1.12
TCTCTTCTGACCTCTGACCTTC | -0.43
TTAGTGACAAGCTCATCCGGGA | -0.401
TGTGGTGTGAAATTGACGCTGG | 0.797
TATCTGTCGAACCACCTTGCGA | -1.29

What follows are sequences tested against ANKRD22 in the same assay as above. Settings: shRNA.

Sequence | sensor-assay potency score (higher = more potent)
TTGACATTAGCATTTCTTCTTA | -0.439
TTTCTTCACAGCATAATGCAAG | -0.597
TAGCATTAACTTCGACGCCAGC | -1.11
ATTAAAGCCATCTTGAACGTTG | -0.412
TATCCAGTGAGCTCTCACCATG | -1.62
